Inconclusive results are not listed. Where a call stands in place of a potency, no number is given. Values without a mark were called inactive. Activity calls are given as the source filed them. Calls follow the shape of the dose curve; as a rule, active = well fitted inhibition curve with a large enough effect; inconclusive = small, poorly fitted or top-dose-only effect; inactive = flat fitted curve, though single readings scatter.
Assay: P-glycoprotein substrates identified in KB-8-5-11 adenocarcinoma cell line, qHTS therapeutic library screen (AID 1346987); also: nearly all actives have a fitted effect of over 65% in size
Conditions: KB-8-5-11 (P-gp overexpressing) viability, CellTiter-Glo, 72 h; series mostly up to 44.5 µM
Method in brief: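 Luminescence from CellTiter-Glo, read 5 min after addition, quantified survival of KB-8-5-11 (P-gp-overexpressing) cells exposed to compounds for 72 h. AC50 was derived from concentration-response curves.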
Potency is read from the fitted curve at half-maximal effect.

Row | SMILES | Potency | activity change, negative = cytotoxicity
1 | Cn1c(CO)c(-c2ccccc2)c2cc([N+](=O)[O-])ccc21 | inactive | –
2 | O=C(Nc1cc(C(F)(F)F)cc(C(F)(F)F)c1)c1cnc(Cl)nc1C(F)(F)F | 16.4 µM (active) | –
3 | CCCCCCCCCCCCCCCC(=O)OC/C=C(C)/C=C/C=C(C)/C=C/C1=C(C)CCCC1(C)C | inactive | –
4 | CCCCCCCCCCCCCCCC(=O)OC[C@H](O)[C@H]1OC(=O)C(O)=C1O | inactive | –
5 | CCCC1([C@H](O)C/C=C/[C@H]2[C@H](O)CC(=O)[C@@H]2CCCCCCC(=O)OC)CCC1 | inactive | –
6 | O=c1nc(-c2ccccn2)sc2ccccc12 | inactive | –
7 | Oc1cccc(C2NC(=S)Nc3cccc(F)c32)c1 (stereo not given) | 23.1 µM (active) | –
8 | COc1ccc(S(=O)(=O)n2cnc3cc(C)c(C)cc32)cc1 | inactive | –
9 | CCC(c1ccccc1)c1noc(CCN(CC)CC)n1 (stereo not given) | inactive | –
10 | C=CC(=O)Nc1ccc2ncnc(Nc3cccc(Br)c3)c2c1 | 8.2 µM (active) | –
11 | CC(/C=C/C(=O)NO)=C\[C@@H](C)C(=O)c1ccc(N(C)C)cc1 | 0.58 µM (active) | –
12 | CC(C)(C)c1ccc(C(=O)Nc2cn3cc(-n4ccnc4)ccc3n2)cc1 | inactive | –
13 | C=C1C(=O)OC2C3=C(C)C(=O)CC3C(C)CC(O)C12 (stereo not given) | inactive | –
14 | C/C=C/C=C/c1cc2c(C=O)c(O)c(CC=C(C)C)cc2o1 | inactive | –
15 | C1=Cc2ccccc2C(=C2CCN(CCCCc3nn[nH]n3)CC2)c2ccccc21 | inactive | –
16 | CCNc1nc(Nc2cc(F)c(C(=O)N3CCOCC3)cc2OC)ncc1C(F)(F)F | 9.2 µM (active) | –
17 | Cc1cc2occ(CN(C)CCN(C)Cc3cn(-c4cccc(C(F)(F)F)c4)c4ccccc34)c(=O)c2cc1C | 18.4 µM (active) | –
18 | C=CS(=O)(=O)O | inactive | –
19 | O=C(NCC1(N2CCN(c3ccccc3)CC2)CCOCC1)c1cccnc1Sc1ccccc1 | inactive | –
20 | CC(=O)c1ccc2c(c1)[C@H](NC(=O)c1ccc(F)c(Cl)c1)[C@H](O)C(C)(C)O2 | inactive | –

Row | SMILES | Potency | activity change, negative = cytotoxicity
21 | O=C(Nc1ccc2[nH]nc(-c3ccncc3)c2c1)[C@@H]1CCN(CC(=O)N2CCN(c3ccc(-c4ncccn4)cc3)CC2)C1 | inactive | –
22 | CCCCCCCC/C=C\CCCCCCCC(=O)OC[C@@H](O)[C@H]1OC[C@H](O)[C@H]1O | inactive | –
23 | CCCCOC(=O)C(=O)Nc1cccc(-c2nn[nH]n2)c1 | inactive | –
24 | CN(C)CCOC(C)(c1ccccc1)c1ccc(Cl)cc1 (stereo not given) | 16.4 µM (active) | –
25 | CCC(C)/C=C(C)/C=C/C1=CC2=CC(=O)C3(C)OC(C)(O)C(C(=O)OC)C3C2=CO1 (stereo not given) | inactive | –
26 | CCCCCCCCCCCCCCCC(=O)O[C@@H]1CC(C)=C(/C=C/C(C)=C/C=C/C(C)=C/C=C/C=C(C)/C=C/C=C(C)/C=C/C2=C(C)C[C@@H](OC(=O)CCCCCCCCCCCCCCC)CC2(C)C)C(C)(C)C1 | inactive | –
27 | CCCCCCCCCC(=O)O | inactive | –
28 | C=C(C(=O)OC[C@H]1O[C@@H](OC(=O)/C=C/c2ccccc2)[C@H](O)[C@@H](O)[C@@H]1O)C(O)CO (stereo not given in full) | inactive | –
29 | CCC(C)(OC(C)=O)C(=O)O[C@H]1[C@H](OC(C)=O)[C@]2(CO)[C@H](O)[C@H](O)[C@]3(C)C(=CCC4[C@@]5(C)CC[C@H](O[C@@H]6O[C@H](C(=O)O)[C@@H](O)[C@H](O[C@@H]7OC[C@H](O)[C@H](O[C@@H]8OC[C@H](O)[C@H](O)[C@H]8O)[C@H]7O)[C@H]6O[C@@H]6O[C@H](CO)[C@@H](O)[C@H](O)[C@H]6O)C(C)(C)C5CC[C@]43C)[C@@H]2CC1(C)C (stereo not given in full) | – | -29% [at 9.29 µM]
30 | COCC1=C(C(=O)OC(C)OC(=O)OC(C)C)N2C(=O)[C@@H](NC(=O)/C(=N\OC)c3csc(N)n3)[C@H]2SC1 (stereo not given in full) | inactive | –
31 | CC(C)(C)NC(=O)[C@H]1CC[C@H]2[C@@H]3CC=C4C=C(C(=O)O)CC[C@]4(C)[C@H]3CC[C@]12C | inactive | –
32 | Cc1ccc(/C(=C\CN2CCCC2)c2cccc(/C=C/C(=O)O)n2)cc1 | inactive | –
33 | CN(C)CCn1cc(-c2ccc(F)cc2)c(-n2cccc2)n1 | inactive | –
34 | COC(C)(C)CCn1nc(Nc2c(C)cccc2C)c2cnc(Nc3ccc(OCCN4CCCC4)c(F)c3)nc21 | 20.6 µM (active) | –
35 | CC(C)=C[C@@H]1[C@H](CO[C@@H]2O[C@H](CO)[C@@H](O)[C@H](O)[C@H]2O)C1(C)C | inactive | –
36 | CC(=O)O[C@H]1CC(C)(C)CC2[C@]13CO[C@@]21CCC2[C@@]4(C)CC[C@H](O[C@@H]5OC[C@H](O[C@@H]6O[C@H](CO)[C@@H](O)[C@H](O)[C@H]6O[C@@H]6OC[C@@H](O)[C@H](O)[C@H]6O)[C@H](O)[C@H]5O[C@@H]5O[C@H](CO)[C@@H](O)[C@H](O)[C@H]5O)[C@@](C)(CO)C4CC[C@@]2(C)[C@]1(C)C[C@H]3O (stereo not given in full) | – | -5.92% [at 9.29 µM]
37 | NS(=O)(=O)c1ccc(N2CCN(CC[C@@H]3OCCc4ccccc43)CC2)cc1 | inactive | –
38 | CCc1c[nH]c2ncnc(N3CC[C@](N)(CNC(=O)c4ccc(F)cc4F)C3)c12 | inactive | –
39 | CCC(=O)Oc1ccc2c(c1)CC[C@@H]1[C@@H]2CC[C@]2(C)[C@@H](OC(=O)CC)CC[C@@H]12 | 10.3 µM (active) | –
40 | CN(C)C(=O)NC1(c2ccccc2)CCN(CCC[C@]2(c3ccc(Cl)c(Cl)c3)CCCN(C(=O)c3ccccc3)C2)CC1 | 18.4 µM (active) | –

From PubChem BioAssay (NCATS)
